Measurements from PubChem BioAssay (Tox21).
Unmarked numbers belong to inactive results. Inconclusive results are not listed. A call without a number means that no potency is given here. Activity calls are given as the source filed them. Unless noted, calls follow the shape of the full dose curve.

Tests used:
[1] = Nuclear factor erythroid 2-related factor 2/antioxidant responsive element (Nrf2/ARE) small molecule agonists: qHTS cell viability counter screen in human keratinocytes (AID 1919968; active = well fitted curve in the direction sought with a large enough effect in the repeat runs; an effect the other way counts as inactive or inconclusive; also: nearly all actives have a fitted effect of over 55% in size)
Method in brief: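 Cells of the KeratinoSens line were plated at 1,500 per well and left for 5 h before compound transfer from DMSO stocks. After a 23 h incubation (37 C, 5% CO2), CellTiter-Fluor was added. Signal was taken as fluorescence intensity 1 h later.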

[2] = Nuclear factor erythroid 2-related factor 2/antioxidant responsive element (Nrf2/ARE) small molecule agonists: luciferase reporter gene qHTS assay in human keratinocytes (AID 1919969); also: nearly all actives have a fitted effect of over 35% in size; also: potency is read from the fitted curve at half-maximal effect
[3] = target: Gonadotropin-releasing hormone receptor (Homo sapiens) (UniProt P30968); test: Human gonadotropin-releasing hormone receptor (GnRHR) small molecule agonists, calcium flux assay in GnRHR-HEK293 cells (AID 1920063); also: nearly all actives have a fitted effect of over 35% in size
Gonadotropin-releasing hormone receptor (Homo sapiens), sequence (P30968 whole entry, looked up): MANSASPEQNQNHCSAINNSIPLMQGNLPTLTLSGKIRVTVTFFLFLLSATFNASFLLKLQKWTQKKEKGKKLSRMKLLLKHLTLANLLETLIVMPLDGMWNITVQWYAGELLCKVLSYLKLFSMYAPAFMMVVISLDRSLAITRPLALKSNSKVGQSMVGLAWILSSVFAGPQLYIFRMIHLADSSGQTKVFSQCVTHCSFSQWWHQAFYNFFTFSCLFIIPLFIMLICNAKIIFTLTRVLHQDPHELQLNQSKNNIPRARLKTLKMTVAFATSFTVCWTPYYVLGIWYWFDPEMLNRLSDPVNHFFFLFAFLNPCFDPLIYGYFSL
Method in brief: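 Compounds dissolved in DMSO are pin-transferred onto dye-loaded GnRHR-HEK293 cells, which were seeded 18 h before at 37 C/5% CO2. Calcium signal is read as fluorescence intensity at 1 s intervals for 3 min.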

[4] = target: KiSS-1 receptor (Homo sapiens) (UniProt Q969F8); test: Human kisspeptin (KISS1R) small molecule agonists, calcium flux assay in KISS1R-HEK293 cells (AID 1920064; active = well fitted curve in the direction sought with a large enough effect in the repeat runs; an effect the other way counts as inactive or inconclusive)
KiSS-1 receptor (Homo sapiens), sequence (Q969F8 whole entry, looked up): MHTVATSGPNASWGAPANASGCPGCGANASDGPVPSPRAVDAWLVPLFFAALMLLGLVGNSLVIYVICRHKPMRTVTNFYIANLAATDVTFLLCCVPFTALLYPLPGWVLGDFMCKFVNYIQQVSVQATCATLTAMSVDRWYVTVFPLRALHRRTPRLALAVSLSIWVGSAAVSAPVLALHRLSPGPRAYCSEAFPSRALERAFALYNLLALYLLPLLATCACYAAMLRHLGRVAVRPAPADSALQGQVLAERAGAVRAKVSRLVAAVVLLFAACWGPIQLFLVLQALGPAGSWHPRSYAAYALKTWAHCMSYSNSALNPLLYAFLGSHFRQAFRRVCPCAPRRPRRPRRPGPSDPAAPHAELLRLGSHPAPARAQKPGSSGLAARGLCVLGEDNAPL
Method in brief: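 Cell line: HEK293, stable human KISS1R. Dye loading 1 h at 37 C after 18 h culture. Read: kinetic fluorescence, 480/540 nm, 3 min at 1 s intervals.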

[5] = G protein-coupled receptor (GPCR) small molecule agonists, calcium flux assay: HEK293 wild type cell line counter screen (AID 1920065)
Method in brief: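 Tox21 10K compounds, 15 concentrations each in triplicate, pin-transferred in DMSO onto dye-loaded cells; kinetic read at 480/540 nm for 3 min, 1 s intervals.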

[6] = p53 small molecule agonists, cell-based qHTS assay with human liver microsomes: qHTS cell viability counter screen (AID 1963579); also: nearly all actives have a fitted effect of over 45% in size
Method in brief: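 Luminescent CellTiter-Glo read-out, 30 min at room temperature, gauged cytotoxicity in p53RE-bla cells exposed 16 h at 37 C to DMSO-dissolved compounds with metabolic activation by human liver microsomes and NADPH, each 0.5 mg/mL final.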

[7] = p53 small molecule agonists, cell-based qHTS assay: qHTS cell viability counter screen (AID 1963581); also: nearly all actives have a fitted effect of over 45% in size
Method in brief: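 ATP content measured by luminescence in HCT-116 p53RE-bla cells treated 16 h at 37 C, same wells as the reporter screen.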

[8] = target: 5-hydroxytryptamine receptor 2A (Homo sapiens) (UniProt P28223); test: 5-hydroxytryptamine receptor 2A (HTR2A) small molecule antagonists, cell-based qHTS assay (AID 1963586); also: nearly all actives have a fitted effect of over 45% in size; also: potency is read from the fitted curve at half-maximal effect
5-hydroxytryptamine receptor 2A (Homo sapiens), sequence (P28223 whole entry, looked up): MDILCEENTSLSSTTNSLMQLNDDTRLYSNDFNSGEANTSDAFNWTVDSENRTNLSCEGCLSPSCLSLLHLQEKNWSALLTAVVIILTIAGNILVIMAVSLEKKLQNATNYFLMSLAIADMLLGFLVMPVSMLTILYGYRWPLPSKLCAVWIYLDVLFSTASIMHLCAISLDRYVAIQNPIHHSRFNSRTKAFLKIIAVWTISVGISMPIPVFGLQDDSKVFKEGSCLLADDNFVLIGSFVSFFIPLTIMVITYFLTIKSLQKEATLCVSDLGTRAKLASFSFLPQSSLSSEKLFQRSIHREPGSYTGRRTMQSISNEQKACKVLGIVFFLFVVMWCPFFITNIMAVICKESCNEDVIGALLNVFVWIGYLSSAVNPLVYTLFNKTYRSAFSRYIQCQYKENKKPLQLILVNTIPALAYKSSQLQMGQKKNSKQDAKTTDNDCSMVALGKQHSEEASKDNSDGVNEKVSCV
Method in brief: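 CHO cells stably expressing human HTR2A were plated for 18 h at 37 C, then loaded with calcium dye for 1 h. Compounds were preincubated 5 min at room temperature before DOI (4 nM solution) was added. Kinetic fluorescence was read for 3 min.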

[9] = target: 5-hydroxytryptamine receptor 2A (Homo sapiens) (UniProt P28223); test: 5-hydroxytryptamine receptor 2A (HTR2A) small molecule agonists, cell-based qHTS assay (AID 1963587); also: nearly all actives have a fitted effect of over 30% in size
Method in brief: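 HTR2A-CHO cells, plated 18 h at 37 C/5% CO2, dye-loaded 1 h at 37 C; compounds in DMSO added by pin tool (agonist mode). Intracellular calcium flux read as kinetic fluorescence on FDSS over 2 min at 1 s intervals.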

[10] = target: Muscarinic acetylcholine receptor M1 (Homo sapiens) (UniProt P11229); test: Cholinergic receptor muscarinic 1 (CHRM1) small molecule antagonists, cell-based qHTS assay (AID 1963588); also: nearly all actives have a fitted effect of over 40% in size
Muscarinic acetylcholine receptor M1 (Homo sapiens), sequence (P11229 whole entry, looked up): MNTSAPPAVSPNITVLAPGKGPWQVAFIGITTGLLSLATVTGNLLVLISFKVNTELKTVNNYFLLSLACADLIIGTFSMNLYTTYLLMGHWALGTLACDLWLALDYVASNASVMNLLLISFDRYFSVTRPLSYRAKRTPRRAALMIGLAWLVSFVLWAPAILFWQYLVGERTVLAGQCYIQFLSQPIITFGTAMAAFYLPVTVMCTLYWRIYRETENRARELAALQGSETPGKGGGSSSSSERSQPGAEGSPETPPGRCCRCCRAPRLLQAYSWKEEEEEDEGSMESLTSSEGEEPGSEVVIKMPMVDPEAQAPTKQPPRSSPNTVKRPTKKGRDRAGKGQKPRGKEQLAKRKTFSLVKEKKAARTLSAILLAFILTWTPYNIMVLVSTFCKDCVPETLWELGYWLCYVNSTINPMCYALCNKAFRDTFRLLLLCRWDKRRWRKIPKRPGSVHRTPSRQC
Method in brief: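 Compounds were tested at 15 concentrations in three independent runs. Dye-loaded CHRM1-CHO cells were exposed 5 min at room temperature before stimulation by acetylcholine added at 50nM. Intracellular calcium was read kinetically on FDSS for 3 min.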

[11] = target: Muscarinic acetylcholine receptor M1 (Homo sapiens) (UniProt P11229); test: Cholinergic receptor muscarinic 1 (CHRM1) small molecule agonists, cell-based qHTS assay (AID 1963589); also: nearly all actives have a fitted effect of over 35% in size
Method in brief: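 Homogeneous fluorescence calcium flux, agonist mode. Human M1-expressing CHO cells; compound dosed at 15 concentrations, three independent runs; signal sampled every 1 sec.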

[12] = cAMP Responsive Elements (CRE) small molecule agonists, cell-based qHTS assay (AID 1963590)
Method in brief: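 HEK 293T cells stably bearing CRE-bla were plated at 2,000 cells per well and rested 18 h. Compounds, positive controls or DMSO were added for 3 h at 37 C. LiveBLAzer B/G substrate was then loaded for 2 h at room temperature.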

[13] = cAMP Responsive Elements (CRE) small molecule antagonists, cell-based qHTS assay (AID 1963591; active = well fitted inhibition curve with a large enough effect in the signal ratio in the repeat runs, not every such curve was filed as active; the % refers to the signal ratio)
Method in brief: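 First, CRE-bla HEK293T cells settled 18 h at 37 C. Next, compound and 0.25 uM final NKH477 were applied for 3 h. Last, LiveBLAzer B/G substrate was loaded for 2 h at room temperature.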

[14] = target: Beta-2 adrenergic receptor (Homo sapiens) (UniProt P07550); test: Adrenergic beta2 receptor (ADRB2) small molecule antagonists, cell-based qHTS assay (AID 1963592); also: series mostly up to about 92 µM; nearly all actives have a fitted effect of over 50% in size
Beta-2 adrenergic receptor (Homo sapiens), sequence (P07550 whole entry, looked up): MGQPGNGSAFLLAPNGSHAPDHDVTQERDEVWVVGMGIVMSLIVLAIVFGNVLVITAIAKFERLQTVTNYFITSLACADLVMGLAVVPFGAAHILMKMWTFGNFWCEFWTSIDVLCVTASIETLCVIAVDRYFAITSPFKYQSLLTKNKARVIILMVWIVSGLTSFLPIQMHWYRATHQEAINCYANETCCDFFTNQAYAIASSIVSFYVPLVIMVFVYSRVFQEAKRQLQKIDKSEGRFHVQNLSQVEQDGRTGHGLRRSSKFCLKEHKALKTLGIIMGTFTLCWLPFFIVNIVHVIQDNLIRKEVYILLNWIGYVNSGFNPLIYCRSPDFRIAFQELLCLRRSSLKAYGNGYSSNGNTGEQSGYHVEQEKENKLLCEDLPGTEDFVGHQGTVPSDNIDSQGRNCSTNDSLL
Method in brief: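 Assay format: CHO-ADRB2 cells, 18-20hr seeding at 37C/5% CO2, then compound plus 1nM isoproterenol agonist mix for 0.5hr RT. Homogeneous time-resolved fluorescence cAMP detection after 1hr, expressed as 665/615 nm ratio.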

[15] = target: Beta-2 adrenergic receptor (Homo sapiens) (UniProt P07550); test: Adrenergic beta2 receptor (ADRB2) small molecule agonists, cell-based qHTS assay (AID 1963593);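 also: CHO cells stably overexpressing human ADRB2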
Method in brief: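 CHO cells stably over-expressing ADRB2 were plated overnight at 37C, then dosed with compounds plus a stimulation mix containing 100uM IBMX and 25uM Ro-20-1724 for 0.5hr at room temperature. cAMP was measured by HTRF competition, 1hr.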

[16] = target: D(2) dopamine receptor (Homo sapiens) (UniProt P14416); test: Dopamine D2 receptor (DRD2) small molecule agonists, cell-based qHTS assay (AID 1963594); also: nearly all actives have a fitted effect of over 35% in size
D(2) dopamine receptor (Homo sapiens), sequence (P14416 whole entry, looked up): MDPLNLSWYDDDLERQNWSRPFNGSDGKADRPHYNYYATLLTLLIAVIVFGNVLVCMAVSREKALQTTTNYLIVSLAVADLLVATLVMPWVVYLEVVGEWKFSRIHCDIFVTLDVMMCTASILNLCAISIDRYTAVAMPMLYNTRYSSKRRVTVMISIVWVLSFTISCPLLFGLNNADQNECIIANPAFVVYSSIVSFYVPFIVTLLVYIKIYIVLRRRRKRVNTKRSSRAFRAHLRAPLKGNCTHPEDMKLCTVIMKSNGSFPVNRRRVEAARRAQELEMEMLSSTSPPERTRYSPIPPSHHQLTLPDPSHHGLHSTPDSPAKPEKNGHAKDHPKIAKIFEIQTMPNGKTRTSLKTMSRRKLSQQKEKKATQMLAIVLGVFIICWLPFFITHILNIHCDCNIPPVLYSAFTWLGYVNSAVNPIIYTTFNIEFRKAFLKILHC
Method in brief: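 HEK293 cells stably expressing DRD2 were cultured 24 h at 37 C, then given Ro20-1724 (0.1 mM final) and compounds for 10 min at room temperature. NKH477 (200nM) was then added for 30 min. cAMP was read by HTRF.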

[17] = target: D(2) dopamine receptor (Homo sapiens) (UniProt P14416); test: Dopamine D2 receptor (DRD2) small molecule antagonists, cell-based qHTS assay (AID 1963595; active = well fitted inhibition curve with a large enough effect in the signal ratio in the repeat runs, with a control signal flat; the % refers to the signal ratio)
Method in brief: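 Readout: HTRF cAMP, cAMP-d2 competing with cellular cAMP for anti-cAMP cryptate, read after 1 h. Cells: DRD2-HEK293. Conditions: 0.1 mM Ro20-1724, 12 nM quinpirole, 200 nM NKH477, 30 min RT.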

[18] = p53 small molecule agonists, cell-based qHTS assay with rat liver microsomes: qHTS cell viability counter screen (AID 1963580); also: nearly all actives have a fitted effect of over 45% in size
Method in brief: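 Counter screen for cytotoxicity under metabolic activation: rat liver microsomes and NADPH, 0.5 mg/mL final each, added with compounds to p53RE-bla HCT-116 cells; 16 h at 37 C, then ATP luminescence read.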

[19] = p53 small molecule agonists, cell-based qHTS assay (AID 1963582; active = well fitted activation curve with a large enough effect in the signal ratio in the repeat runs, not every such curve was filed as active; the % refers to the signal ratio)
Method in brief: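 16 h compound exposure (37 C) of p53 response element–bla cells, preceded by 5 h recovery at 37 C/5% CO2; read-out via LiveBLAzer B/G FRET substrate, 2 h RT, fluorescence intensity.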

Row | Compound | Potency [1] | Potency [2] | Potency [3] | Potency [4] | Potency [5] | Potency [6] | Potency [7] | Potency [8] | Potency [9] | Potency [10] | Potency [11] | Potency [12] | Potency [13] | Potency [14] | Potency [15] | Potency [16] | Potency [17] | Potency [18] | Potency [19]
1 | Cc1nc(N(C)C)nc(OC(=O)N(C)C)c1C | inactive | inactive | inactive | inactive | inactive | inactive | inactive | inactive | inactive | inactive | inactive | inactive | inactive | inactive | inactive | inactive | inactive | – | –
2 | CCOP(=S)(OCC)SC(CCl)N1C(=O)c2ccccc2C1=O (centres undefined) | inactive | 30.6 µM (active) | inactive | inactive | inactive | inactive | – | inactive | – | – | inactive | – | – | – | – | inactive | inactive | inactive | –
3 | COP(=O)(OC)O/C(=C/Cl)c1cc(Cl)c(Cl)cc1Cl | inactive | 51.3 µM (active) | inactive | inactive | inactive | inactive | – | 15.8 µM (active) | inactive | – | inactive | inactive | – | – | – | inactive | inactive | inactive | inactive
4 | C=C(C)[C@H]1CN[C@H](C(=O)O)[C@H]1CC(=O)O | inactive | inactive | inactive | inactive | inactive | inactive | inactive | – | inactive | – | inactive | inactive | inactive | inactive | inactive | inactive | inactive | – | –
5 | O=C(CCl)NCO | inactive | inactive | inactive | inactive | inactive | – | inactive | inactive | inactive | inactive | inactive | inactive | inactive | inactive | – | inactive | inactive | inactive | inactive
6 | CCOC1Oc2ccc(OS(C)(=O)=O)cc2C1(C)C (centres undefined) | inactive | inactive | inactive | inactive | inactive | – | inactive | inactive | inactive | inactive | inactive | inactive | inactive | inactive | inactive | inactive | inactive | inactive | –
7 | CNC(=O)O/N=C(\C)SC | inactive | inactive | inactive | inactive | inactive | inactive | – | inactive | – | inactive | inactive | inactive | inactive | inactive | inactive | inactive | inactive | inactive | inactive
8 | O=C1OC(=O)C2C1C1(Cl)C(Cl)=C(Cl)C2(Cl)C1(Cl)Cl (centres undefined) | inactive | inactive | inactive | inactive | inactive | inactive | – | inactive | inactive | inactive | inactive | inactive | inactive | inactive | – | inactive | inactive | inactive | –
